The structures appear in SMILES notation. The panel holds about 79,000 compounds, 15% with a hit somewhere; the sample as a whole holds those more often. A number with no mark means an inactive call. The source made the active and inactive calls. Cut-off read from the data, not from the text of the source: active = growth inhibition above about 70%; inactive = the rest.

Experiment [1] can be described thus: NCI Yeast Anticancer Drug Screen. Data for the rad50 strain (AID 155).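 Note: 0% = growth of vehicle-only cultures of the same strain.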 The following applies: S. cerevisiae rad50 strain growth inhibition, stronger effect = higher value. The method, boiled down:
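A DNA repair-deficient yeast mutant serves as the test organism; compound-induced growth inhibition is calculated against vehicle-treated cells.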

A short description of experiment [2]: NCI Yeast Anticancer Drug Screen. Data for the mec2-1 strain (AID 157). The following applies: S. cerevisiae mec2-1 strain, stronger effect = higher value. An outline of the steps:
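Using mec2-1 yeast: add compound, measure growth, express inhibition versus vehicle-treated cultures.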

A short description of experiment [3]: NCI Yeast Anticancer Drug Screen. Data for the sgs1 mgt1 strain (AID 161).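 Note: 0% = growth of cultures given vehicle only.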 The following applies: S. cerevisiae sgs1 mgt1 strain, stronger effect = higher value. An outline of the steps: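 Growth of a repair-deficient yeast mutant was monitored after compound treatment and expressed as inhibition relative to vehicle-treated cultures.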
A short description of experiment [4]: NCI Yeast Anticancer Drug Screen. Data for the cln2 rad14 strain (AID 165).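 Note: 0% = growth equal to vehicle treated cultures.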 The note with it: S. cerevisiae cln2 rad14 strain, stronger effect = higher value. The method, boiled down:
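Yeast strain cln2 rad14, bearing defects in cell cycle control and DNA repair, serves as the test system; values reflect growth inhibition compared with vehicle.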

Experiment [5] in a line: NCI Yeast Anticancer Drug Screen. Data for the bub3 strain (AID 167). The following applies: S. cerevisiae bub3 mutant strain, stronger effect = higher value. The method, boiled down: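 Inhibition values come from growth of compound-treated mutant yeast normalised to vehicle-treated controls.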
Experiment [6] is described as follows: NCI Yeast Anticancer Drug Screen. Data for the mlh1 rad18 strain (AID 175). The note with it: S. cerevisiae mlh1 rad18 strain growth inhibition, stronger effect = higher value. The method, boiled down: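 Steps: expose repair-defective yeast to compound; measure growth; express inhibition against vehicle-treated controls.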
Setting [7] is: at 5.0 µM (retest, dose inferred, filed as 0.5).
Setting [8] is: at 50.0 µM (retest, dose inferred, filed as 5.0).

Consider `c1ccc(C2NCCNC2c2ccccc2)cc1` (centres undefined), for which the growth inhibition in experiment [1] (setting [7]) was 1%; in experiment [1] (setting [8]), -5%; in experiment [1] (at 50.0 µM) it was 2.15%; in experiment [2] (setting [7]), 0%; in experiment [2] (setting [8]), -10%; in experiment [2] (at 50.0 µM), 15%. Also, the growth inhibition in experiment [3] (setting [7]) is 0%; in experiment [3] (setting [8]), -9%; in experiment [3] (at 50.0 µM), 22.3%; in experiment [4] (setting [7]) it was 3%; in experiment [4] (setting [8]), -6%; in experiment [4] (at 50.0 µM), -1.8%. In addition, the growth inhibition in experiment [5] (setting [7]) is 4%; in experiment [5] (setting [8]) it was 5%; in experiment [5] (at 50.0 µM), 55.3%; in experiment [6] (setting [7]), -3%; in experiment [6] (setting [8]) it was -7%; in experiment [6] (at 50.0 µM), -19.2%.
As for `O=S(=O)(O)c1cnccn1`, the growth inhibition was 0% in experiment [1] (setting [7]); -4% in experiment [1] (setting [8]); 91.3% (active) in experiment [1] (at 50.0 µM); -2% in experiment [2] (setting [7]); -3% in experiment [2] (setting [8]); 98.3% (active) in experiment [2] (at 50.0 µM). The growth inhibition in experiment [3] (setting [7]) is -4%; in experiment [3] (setting [8]), -3%; in experiment [3] (at 50.0 µM), 87.8% (active); in experiment [4] (setting [7]), 0%; in experiment [4] (setting [8]) it was 3%; in experiment [4] (at 50.0 µM) it was 80.8% (active). Besides, the growth inhibition was 2% in experiment [5] (setting [7]); 6% in experiment [5] (setting [8]); 96.9% (active) in experiment [5] (at 50.0 µM); 1% in experiment [6] (setting [7]); -2% in experiment [6] (setting [8]); 80.9% (active) in experiment [6] (at 50.0 µM).
Take `C1=C(c2ccccc2)c2ccccc2C1`: the growth inhibition was 0% in experiment [1] (setting [7]); 29% in experiment [1] (setting [8]); 75.2% (active) in experiment [1] (at 50.0 µM); -23% in experiment [2] (setting [7]); 17% in experiment [2] (setting [8]); 63.4% in experiment [2] (at 50.0 µM). For the same compound, the growth inhibition in experiment [3] (setting [7]) is -13%; in experiment [3] (setting [8]) it was 12%; in experiment [3] (at 50.0 µM), 48%; in experiment [4] (setting [7]), 23%; in experiment [4] (setting [8]), 19%; in experiment [4] (at 50.0 µM), 50%. Further, the growth inhibition in experiment [5] (setting [7]) is -12%; in experiment [5] (setting [8]), 18%; in experiment [5] (at 50.0 µM) it was 58.9%; in experiment [6] (setting [7]), 5%; in experiment [6] (setting [8]) it was 57%; in experiment [6] (at 50.0 µM), 49.9%.

The values are drawn from PubChem BioAssay (NCI).
